# Bioassay records deposited in PubChem BioAssay by several laboratories.
# Sampled rows, rich in hits. Any-hit rate of the full collection: about 28%.
# CYP2C9 inh: blocks human cytochrome P450 2C9. inhibition, % at 5 µM. AID 777. actives 20% (n = 96,000). P11712. CYP2C9 Supersomes, luciferin-H conversion, luminescence;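 active means blocking of liver enzyme CYP2C9 beyond about 50% at 5 µM, limit read from the data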
# D1 allo mod: D1 dopamine receptor (human) allosteric modulation; actives 5.9% (n = 58,000); P21728; B-score at 10 µM; HEK293 D1, CRE-luciferase, dopamine EC30 potentiation; actives deviate in either direction; AID 641;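 active means luminescence count or its row- and column-corrected plate score outside the 99.7% band of the plate's sample wells, on either side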
# CYP2C19 inh: blocks human cytochrome P450 2C19; P33261; CYP2C19 Supersomes, luciferin-H EGE luminescence, 30 min; inhibition, % at 5 µM; actives 21% (n = 96,000);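 active means CYP2C19 inhibition above a set limit at 5 µM in the primary screen, cut at about 50% in these data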
# Target sequence (P33261 whole entry, looked up): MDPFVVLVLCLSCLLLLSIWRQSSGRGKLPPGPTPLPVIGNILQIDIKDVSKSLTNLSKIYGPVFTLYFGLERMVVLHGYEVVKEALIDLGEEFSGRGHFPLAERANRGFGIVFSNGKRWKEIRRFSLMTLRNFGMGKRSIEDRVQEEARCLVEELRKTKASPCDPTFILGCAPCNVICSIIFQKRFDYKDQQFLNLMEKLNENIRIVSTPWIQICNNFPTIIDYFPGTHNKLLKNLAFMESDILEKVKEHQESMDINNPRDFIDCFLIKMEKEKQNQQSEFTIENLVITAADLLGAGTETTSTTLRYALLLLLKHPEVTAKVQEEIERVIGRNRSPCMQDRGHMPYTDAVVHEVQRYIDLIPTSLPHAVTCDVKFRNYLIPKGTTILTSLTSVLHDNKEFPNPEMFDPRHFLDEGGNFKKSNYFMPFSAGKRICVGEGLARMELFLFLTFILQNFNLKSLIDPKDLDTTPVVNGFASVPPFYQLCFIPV
# CYP2C19 activ: activators of human cytochrome P450 2C19 | recombinant CYP2C19, luciferin-H EGE luminescence; hits give high values; 0 = fully inhibited enzyme, 1 = untreated enzyme | P33261 | activation factor at 5 µM | 96,000 tested, under 10 active | AID 1025;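 active means activation factor of at least 2 at 5 µM in the primary screen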
# DAT uptake mod: modulates human dopamine transporter uptake under cocaine | LLC-PK1 hDAT cells, [14C]-dopamine uptake with cocaine IC80; actives deviate in either direction | B-score at 10 µM | Q01959 | actives 1.3% (n = 110,000);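 active means Z score or B-score, a plate-position-corrected score, falls beyond the plate's 99.7% confidence bounds, in either direction; inactive means both scores lie inside the 99.7% bounds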
# CYP2C9 act: CYP2C9 (human) activation; actives 1.4% (n = 96,000); AID 1024; P11712; recombinant CYP2C9, luciferin-H conversion, luminescence; hits give high values; factor 1 = untreated enzyme, 0 = blocked; activation factor at 5 µM;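 active means activation factor of 2 or more for CYP2C9 at a 5 µM dose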
# A number is an active result; - = inactive; . = not tested or not shown.
SMILES,CYP2C9 inh,D1 allo mod,CYP2C19 inh,CYP2C19 activ,DAT uptake mod,CYP2C9 act
COc1cc(C)c(Cl)cc1S(=O)(=O)NCCCN1CCOCC1,-,.,66,-,-,-
CCCCN(CCCC)S(=O)(=O)c1ccc(C(=O)Nc2nnc(COC)o2)cc1,-,-,-,-,-,-
O=S(=O)(Nc1cccc2ncccc12)c1cccs1,-,-,-,-,-,2.9
CCCCC12CN3CC(C)(CN(C1)C31C(=O)N(C)c3ccc(C)cc31)C2=O (stereo not drawn),.,-,.,.,-,.
CC1=CCC2C(=O)N(c3ccc(C(=O)N4CCCCCC4)cc3)C(=O)C2C1 (stereo not drawn),-,.,-,-,-,-
O=C(COC(=O)CSc1nnc(-c2ccc(Cl)cc2)o1)NCc1ccc2c(c1)OCO2,-,-,-,-,-,-
Cc1ccc(C)c(N2CCN(CC3CC=CCC3)CC2)c1 (stereo not drawn),-,.,-,-,-,-
COc1ccc(Cl)cc1NC(=O)CCn1cnc2ccccc2c1=O,-,-,66,-,-,2.3
O=C(Oc1ccc(Cl)cc1)c1ccc(COC(=O)c2cnccn2)cc1,-,.,-,-,-,-
CCOC(=O)c1cc(CC)sc1N,-,.,-,-,-,-
CSc1ccc(C2C3(C#N)C(N)=NC4(OCCO4)C23C#N)cc1 (stereo not drawn),-,-,-,-,-,-
O=C(c1noc2c1CCCC2)N1CCN(c2ccccc2)CC1,-,-,-,-,-,-
COc1cc(CNCc2ccccn2)ccc1OCc1cccc(Cl)c1,-,.,83,-,-,-
CCOc1ccc(OCCCC(=O)O)cc1,-,.,-,-,-,-
CCOC(=O)Cc1csc(NC(=S)NC(=O)c2ccccc2C)n1,-,.,-,-,-,-
CCOC(=O)N1CCN(C(=O)Cn2nc(C)c3sc4ccccc4c3c2=O)CC1,-,-,-,-,-,-
CCOc1ccc(NC(=O)CC2C(=O)N(c3cccc(OC)c3)C(=O)N2C(C)C)cc1 (stereo not drawn),.,.,.,.,-,.
O=C(CSc1ncn[nH]1)Nc1ccc(Cl)c(Cl)c1,-,-,63.3,-,-,-
O=C(Nc1cccnc1)c1cc2nc(C3CC3)cc(C(F)(F)F)n2n1,74,-,64,-,-,-
N#CC1=C(N)C(C#N)(C#N)C(c2cccnc2)C2CCCC=C12 (stereo not drawn),-,-,-,-,-,-
O=C(COc1cccc2ccccc12)NNC(=O)Nc1ccccc1,-,.,53,-,-,2
COc1ccccc1NCCC(=O)OCC(=O)Nc1ccc(Cl)cn1,-,-,79.8,-,-,-
COCCNC(=O)C(OC(=O)c1cc2oc(C)cc2n1C)C(C)C (stereo not drawn),-,.,-,-,-,-
CCN(CC)C(=O)c1sc(NC(=O)c2cc(-c3ccc(C)s3)nc3ccccc23)c(C(=O)OC)c1C,51,.,-,-,-,-
CCc1nnc(NC(=O)c2ccc(S(=O)(=O)N(CC)Cc3ccccc3)cc2)o1,95,-,-,-,-,-
SMILES,CYP2C9 inh,D1 allo mod,CYP2C19 inh,CYP2C19 activ,DAT uptake mod,CYP2C9 act
COc1cc2c(cc1OC)C(c1cccc([N+](=O)[O-])c1)N(C(=O)c1ccc(F)cc1)CC2 (stereo not drawn),65,.,81,-,-,-
O=[N+]([O-])c1cccc(-c2nc(-c3cccs3)c(-c3cccs3)[nH]2)c1,58,.,-,-,-,-
Cc1ccc(C)c(-n2nnnc2SCC(=O)c2ccc3c(c2)NC(=O)CO3)c1,-,-,56.2,-,-,2.5
CCOc1ccc(C(=O)CCc2nc3ccccc3s2)cc1,91,.,56,-,-,-
N#CC1=C(N)C(C#N)(C#N)C(c2cccnc2)C2CC(c3ccccc3)CC=C12 (stereo not drawn),64,.,-,-,-,-
CCCCOC(=O)c1ccc(NC(=O)c2c(N)n(C)c(=O)[nH]c2=O)cc1,.,.,.,.,-,.
CC(OC(=O)c1cc2sccc2n1C)C(=O)NCc1ccc(F)cc1 (stereo not drawn),74,.,78,-,-,-
COC(=O)c1c(NC(=O)c2ccco2)sc2c1C(C(=O)OC)CC2 (stereo not drawn),61.5,-,-,-,-,-
CCOc1cc(C)c(Cl)cc1S(=O)(=O)NCc1ccc2c(c1)OCO2,-,-,99,-,-,-
Cc1cccc(/C=N/n2c(C)cc(C)c(C#N)c2=O)c1,.,.,.,.,-,.
O=C(NCc1ccco1)C1CCCN1S(=O)(=O)c1ccc2ccccc2c1 (stereo not drawn),-,.,88.4,-,-,-
CCn1c(SCCOc2ccc(Cl)cc2)nnc1-c1cccs1,90,-,96,-,-,-
CCCCN1C(=O)c2ccc(C(=O)Nc3cccc(C)c3C)cc2C1=O,-,.,-,-,-,-
COCCn1c(SCC(=O)Nc2ccc(S(=O)(=O)N(C)C)cc2)nc2ccccc21,-,.,-,-,-,-
O=C(NCc1ccco1)Nc1ccc2snnc2c1,85.9,-,83.2,-,-,-
Cc1ccc(NC(=O)c2c(C)noc2C)cc1,-,.,-,-,0.36,-
c1ccc(-c2nnc(SCc3nc4ccccc4[nH]3)n2Cc2ccco2)nc1,90,-,51,-,-,-
O=S(=O)(NC1CC1)c1ccc(S(=O)(=O)N2CCc3ccccc32)cc1,82,-,72,-,-,-
Cc1ccnc(NC(=O)COC(=O)C2COc3ccccc3O2)n1 (stereo not drawn),-,-,-,-,-,-
O=C(CSc1nnnn1-c1ccccc1)N1CCN(C(=O)c2ccco2)CC1,65,-,-,-,-,-
CC(N)C12CC3CC(C1)CC(C(C)N)(C3)C2 (stereo not drawn),-,-,-,-,-,-
COc1ccc2c(c1OC)C(=O)OC2CC(=O)O (stereo not drawn),-,.,-,-,-,-
CCOC(=O)c1ccc(Cn2cnc3ccccc3c2=O)cc1,55,-,62,-,-,-
O=C(Cn1nc(C(F)(F)F)c2c1CCCC2)Nc1ccc2c(c1)OCO2,53,-,87,-,-1.6,-
COC(=O)c1c(NC(=S)Nc2ccccc2Cl)sc(C)c1C,-,.,-,-,-,-
CCOc1ccccc1N(CC(=O)N1CCCCCC1)S(C)(=O)=O,-,-3.8,-,-,-,-
COc1cccc(O[C@@H]2O[C@@H]3COC(C)(C)O[C@H]3[C@H](O)[C@H]2NC(C)=O)c1,.,.,.,.,-,.
COC(=O)[C@H](Cc1ccccc1)NC(=O)NCc1ccccc1OC,-,.,-,-,-,-
O=C(c1ccccc1)N1CCn2c(nc3ccccc32)C1,-,-,-,-,-,-
CCOC(=O)C1=C(C)N=c2s/c(=C/c3ccccc3)c(=O)n2C1c1ccc(OC)c(OC)c1 (stereo not drawn),-,.,-,-,-,-
